Screening results (PubChem)
Only some compounds are listed: those with a hit (about 3.9% of all), similar ones and a draw of the others.
KKLEB cytotox: reduces viability of KKLEB cystic fibrosis airway cells. 0.36% of 360,000 active. KKLEB CF airway cells viability, ATPlite luminescence, overnight; hits give low values; cells stimulated with P. aeruginosa culture filtrate. activity change (cytotoxicity), % at 5 µM;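 active = corrected activity change at or below -50% at 5 µM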
TROY signal inh: blocks TROY-dependent signaling in reporter cells; Q293 LMP1-TROYcd NF-kB luciferase reporter, 4 h; inhibition, % at 10 µM; 0.98% of 360,000 active; AID 1347056;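 active = compounds whose plate-normalised and pattern-corrected inhibition of the luciferase reporter signal at the single screening dose is 50% or more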
TWEAK-Fn14 inh: inhibitors of TWEAK-Fn14 interaction signaling. AID 1159606. 2% of 360,000 active. inhibition, % at 10 µM. TWEAK-stimulated Fn14 reporter cells, luciferase luminescence, 8 h; in the data active = inhibition above about 50%
Peg3 prom inh: reduces Peg3 promoter-driven luciferase expression in HeLa; inhibition, % at 20 µM; 1.7% of 360,000 active; AID 588405; HeLa PEG-Prom luciferase reporter, luminescence, overnight;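 active = inhibition of at least 50% at 20 µM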
CF NFkB block: blocks PAF-induced NF-kB reporter in cystic fibrosis cells; inhibition, % at 5 µM; 0.86% of 360,000 active; AID 588850; KKLEB NF-kB-GFP reporter, GFP fluorescence overnight;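 active = at least 50% inhibition at 5 µM, scaled per plate between neutral and stimulator controls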;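 also: PAF is a Pseudomonas aeruginosa culture filtrate used as stimulus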
HIF-2a block: HIF-2a inhibition; inhibition, % at 18.8 µM; 786-0 RCC cells HIF-2a reporter, luciferase luminescence, overnight; 0.72% of 360,000 active; AID 624352;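 active = inhibition of the luminescence signal of 40% or more relative to plate controls, in a single-dose primary screen at 18.75 µM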
Each line names hits and unclear results; the compound was inactive in the other large screens.

CCCCCCc1cc2cc(C(=O)Nc3cccc(OC)c3)c(=O)oc2cc1O	KKLEB cytotox -63, TWEAK-Fn14 inh 59, CF NFkB block 66
COc1ccc(C(C)=O)cc1CC1(C)C(=O)Nc2ccc(-c3ccccc3OC)cc21 (stereo unspecified)	none
O=C(Nc1nc2ccc(F)cc2s1)c1ccc([N+](=O)[O-])o1	KKLEB cytotox -62, Peg3 prom inh 67, CF NFkB block 81
CN1C(=O)/C(=C\c2ccccc2F)Sc2ccc(C(=O)NC3CCN(Cc4ccccc4)CC3)cc21	Peg3 prom inh 58.3
CCOc1c(Cl)cc(CNc2ccc(N3CCCC3)cc2)cc1OC	TWEAK-Fn14 inh 56
Cc1ccc(NC(=O)c2ccc3c(c2)OCCO3)cc1	TWEAK-Fn14 inh 68
CC(C)C(=O)Nc1nnc(S(=O)(=O)N(C)c2ccc(Cl)cc2)s1	TWEAK-Fn14 inh 72
COc1ccc(CC(=O)Nc2c(C(=O)N3CCN(c4ncccn4)CC3)oc3ccccc23)cc1	none
COc1ccc(CCN2CCC(Nc3nc4ccccc4n3Cc3ccc(F)cc3)CC2)cc1	Peg3 prom inh 82
Cc1ccccc1NC(=O)c1cccc(C(=O)Nc2ccccc2C)n1	none
Cc1nn(-c2ccccc2)c2[nH]c(=O)c(CNc3ccc4c(c3)OCCO4)cc12	TROY signal inh 66, TWEAK-Fn14 inh 58
C[C@]12C=CC(=O)C=C1CC[C@@H]1C2[C@@H](O)C[C@@]2(C)C1CC[C@]2(O)C(=O)COC(=O)CCC(=O)O (stereo partly specified)	CF NFkB block 74.4
O=C1S/C(=C\c2ccc(O)c([N+](=O)[O-])c2)C(=O)N1Cc1cccc([N+](=O)[O-])c1	TROY signal inh 59.1, TWEAK-Fn14 inh 53.0
CCOc1ccc(/C=N/Nc2cc(N3CCOCC3)ncn2)c(O)c1	none
NC(=O)c1ccc2c(c1)OCCO2	none (no result: TROY signal inh)
O=C(NC(c1ccc(-c2ccccc2)cc1)c1cnccn1)C1CCN(CCCOc2ccccc2)CC1 (stereo unspecified)	Peg3 prom inh 103
Cc1ccc(S(=O)(=O)N[C@@H](Cc2ccccc2)C(=O)CCl)cc1	TWEAK-Fn14 inh 65.8, Peg3 prom inh 101.2, CF NFkB block 72.1
O=C(Nc1ccc2oc(-c3ccccc3)nc2c1)c1ccc2c(c1)OCCO2	TROY signal inh 58
Cn1cc(CNCc2cnc3ccccn23)c(-c2ccc(Oc3ccccc3)cc2)n1	none
N=c1n(Cc2ccccc2)c2ccccc2n1CC(O)COc1ccc(Cl)cc1Cl (stereo unspecified)	TROY signal inh 60, Peg3 prom inh 104
O=C(CCl)N(CCc1ccccc1)CCc1ccccc1	KKLEB cytotox -50, CF NFkB block 66
Cc1ccc2cc(CCNS(=O)(=O)c3ccc(F)cc3)c(=O)[nH]c2c1C	TROY signal inh 56.5, TWEAK-Fn14 inh 59.0
CCCCCCCCn1c2c(c(=N)c3ccccc31)CCC2	TWEAK-Fn14 inh 71, Peg3 prom inh 86
O=C(c1cccs1)N1CCN(Cc2cccnc2)CC1	none
Cc1cc(C)c(S(C)(=O)=O)c(S(=O)(=O)c2ccc(Cl)cc2)n1	none
CC(C)(C)OC(=O)N1CCC(C(=O)Nc2ccc(C(=O)NCCc3ccccc3)cc2)CC1	TWEAK-Fn14 inh 53.9
COc1ccccc1-c1cc2nc(C)c(CCC(=O)NCc3ccc(F)cc3)c(C)n2n1	none
Cc1cc(Cl)ccc1NC(=S)NCCC(c1ccccc1)c1ccccc1	Peg3 prom inh 67.7
CC(=O)c1ccc(NC(=O)c2ccc(C)c(Br)c2)cc1	none
CCCS(=O)(=O)NC(=O)C1(C)CCN(C(=O)COCc2ccccc2)C1 (stereo unspecified)	none
CCCCN=C1NN=C(c2ccc(C)c(C)c2)CS1	none
Cc1ccc(NC(=O)CSC2=C(C#N)C(c3ccco3)C3=C(CCCC3=O)N2)cc1 (stereo unspecified)	none
N#Cc1cc(-c2ccccc2)nc(NN)n1	none
CCCCC(=O)Nc1ccc2c3c(cccc13)CC2	none
CC(C)CN1CCN(C(=O)COC(=O)c2ccc(S(C)(=O)=O)c([N+](=O)[O-])c2)CC1	TWEAK-Fn14 inh 80.3, Peg3 prom inh 97.1, CF NFkB block 79.4, HIF-2a block 93.5
Cc1ccccc1CN1C(=O)/C(=C\c2ccc(C(=O)NCCN3CCOCC3)cc2)Sc2ccccc21	Peg3 prom inh 56.6
C#CCOCCOCCOCCNc1nc(N2CCN(C(=O)CCCCCCCCCCNC(=O)Cn3cc(CCCCCN)nn3)CC2)nc(N2CCN(C(=O)CCCCCCCCCCNC(=O)[C@@H]([C@H](C)O)n3cc(C)nn3)CC2)n1	none
O=C(N/N=C/c1c[nH]c2ccccc12)c1cccc(O)c1	none
NOCC(=O)O	none
CCS(=O)(=O)N1CCCC(C(=O)NCCCN2CCCC2=O)C1 (stereo unspecified)	TWEAK-Fn14 inh 64 (no result: TROY signal inh)
O=C(CCS(=O)(=O)c1ccccc1)Nc1nc2ccc(F)cc2s1	Peg3 prom inh 61
Cc1cccc(-c2cc3nc(C)cc(NCCCN(C)C)n3n2)c1	none
Cc1ccc2c(c1)cc1c(=O)n(CC(=O)N(C)c3ccccc3)nc(C)n12	none
Cc1ccc(C(=O)COC(=O)c2nc(Cl)ccc2Cl)cc1	none
Cc1ccccc1Nc1n[nH]c(=S)s1	none
CC(C)(C)NS(=O)(=O)c1ccc2[nH]c3c(c2c1)CCCCC3	none
CCOc1ccc2nc(NC(=O)c3ccoc3C)sc2c1	TWEAK-Fn14 inh 63
CC(C)CC1NC(=O)N(Cc2nc3ccccc3s2)C1=O (stereo unspecified)	TWEAK-Fn14 inh 72
O=C1/C(=C\c2ccc(Cl)c(Cl)c2)CN(C(=O)CCN2CCOCC2)C/C1=C/c1ccc(Cl)c(Cl)c1	KKLEB cytotox -78, TROY signal inh 78, TWEAK-Fn14 inh 107, Peg3 prom inh 98, CF NFkB block 90, HIF-2a block 94
COc1ccc(/C=C2\SC(=S)N(CCCC(=O)Nc3cccc(C(=O)O)c3)C2=O)cc1OC	none
Cc1cc(Br)c2c(c1)/C(=C/C(=O)c1cccs1)C(=O)N2	Peg3 prom inh 69
COc1ccccc1NC(=O)COC(=O)CNC(=O)c1ccc(OC)c(OC)c1	none
CCC(c1nnnn1-c1ccc2c(c1)OCCO2)N1CCN(C/C=C/c2ccccc2)CC1 (stereo unspecified)	TWEAK-Fn14 inh 58
